Data as given in PubChem BioAssay.
“And” between values parts separate entries of the source, which are not always exact repeats. Identical values can stand only once. The source made the active and inactive calls. Unless noted, the rule behind the calls is not given here.

How the values were obtained:
[1] = tested on: Aerobactin synthetase IucA (Klebsiella pneumoniae); experiment: inhibition of K. pneumoniae IucA enzyme – biochemical, Tocris library, absorbance (AID 1345561); details: purified IucA enzyme assay, absorbance (OD) read-out; stronger effect = lower value;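 tested at 8 µM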;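 note: 100% = enzyme without compound and 0% = no enzyme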
[2] = viability loss with induced miR-34 in A549 – imaging, A549 dox-inducible miR-34, nuclei and caspase counts, primary screen (AID 1347080;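 active = compounds whose cell count with miR-34 switched on is under 0.7 times the count with it off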); details: A549 miR-34 inducible, Hoechst nuclei count, 48 h
[3] = galactose survival enhancers in mitochondrial complex I cybrids – cell-based, galactose medium, ATP luminescence, primary screen (AID 1645843;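 active = z-score of at least 1.8 in each of two replicates, scored against plate mean and spread of sample wells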;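 note: positive z means more ATP and so rescue of galactose-driven cybrid death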); details: complex I mutant cybrid cells, 72 h, stronger effect = higher value
[4] = compounds altering circadian rhythm period length – cell-based, LOPAC library, luminescence reporter (AID 2774); details: circadian reporter cells, at 7 µM, actives lie on both sides;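 note: values are relative to mean of DMSO wells on each plate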
[5] = compounds altering viability of human ES cells (AID 493140); details: human embryonic stem cell survival screen; stronger effect = higher value;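 note: cells exposed to compounds for four days before counting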
[6] = stronger effect = lower value, cell number ratio, induced over uninduced
[7] = measured here: relative caspase fold change +Dox/-Dox
[8] = measured here: total cells with miR-34 induction, stronger effect = lower value
[9] = measured here: total cells without miR-34 induction

Row | SMILES | remaining activity [1] | fold change [2, 6] | fold change [2, 7] | cell count [2, 8] | cell count [2, 9] | z-score [3] | period change [4] | survival [5]
1 | O=C(O)Cc1cc2ccccc2nc1C(=O)O | 129% (inactive) | 0.938 (inactive) | 1.06 | 8250 | 8790 | 0.145 (inactive) |  | 
2 | O=c1[nH]c2cc(Cl)ccc2c(O)c1-c1cccc(Oc2ccccc2)c1 | 103% (inactive) | 0.963 (inactive) | 0.827 | 8760 | 9100 | 0.335 (inactive) |  | 
3 | N[C@@H](C(=O)O)c1ccc(O)c(C(=O)O)c1 | 100% (inactive) | 0.932 (inactive) | 0.807 | 8680 | 9320 | -0.18 (inactive) |  | 
4 | CN(Cc1ccccc1)C(=O)[C@H](Cc1ccc2ccccc2c1)NC(=O)[C@@H]1C[C@@H](O)CN1C(=O)c1cn(C)c2ccccc12 | 102% (inactive) | 0.957 (inactive) | 1.21 | 6080 | 6350 | 3.41 (active) |  | 
5 | COc1cccc(CCc2ccccc2OCC[C@@H]2C[C@@H](O)CN2C)c1 | 109% (inactive) | 1.04 (inactive) | 0.632 | 7340 | 7050 | -0.705 (inactive) |  | 
6 | CC(C)N1CCN(c2ccc(C(=O)c3c(-c4ccc(O)cc4)sc4cc(O)ccc34)cc2)CC1 | 105% (inactive) | 0.989 (inactive) | 1.64 | 6900 | 6980 | -0.43 (inactive) |  | 
7 | Nc1nc(Nc2ccccc2)nc2c1ncn2[C@@H]1O[C@H](CO)[C@@H](O)[C@H]1O | 107% (inactive) | 0.978 (inactive) | 0.752 | 9880 | 10100 | -0.09 (inactive) |  | 
8 | CCn1c(=O)n(C2=C(CO)CN(CC3CCCCCCC3)CC2)c2ccccc21 | 102% (inactive) | 0.951 (inactive) | 1.46 | 7150 | 7510 | -0.665 (inactive) |  | 
9 | COC(=O)Nc1ccc2[nH]cc(CCNC(C)=O)c2c1 | 121% (inactive) | 0.99 (inactive) | 0.823 | 8200 | 8280 | -0.205 (inactive) |  | 
10 | COc1ccccc1N1CCN(CCN2C(=O)c3ccccc3C(C)(C)C2=O)CC1 | 124% (inactive) | 1.04 (inactive) | 1.01 | 7580 | 7320 | -0.455 (inactive) |  | 
11 | CC(C)SC(=N)N | 92% (inactive) | 0.945 (inactive) and 0.931 (inactive) | 0.992 and 1.03 | 5980 and 8810 | 6320 and 9460 | 0.865 (inactive) |  | 
12 | CCC1(c2ncc[nH]2)Cc2ccccc2O1 (stereo unspecified) | 118% (inactive) | 0.963 (inactive) | 0.89 | 9330 | 9690 | 0.05 (inactive) |  | 
13 | OC[C@H]1O[C@@H](n2cnc3c(NC4CCCC4)nc(Cl)nc32)[C@H](O)[C@@H]1O | 122% (inactive) | 0.891 (inactive) | 0.662 | 8890 | 9980 | 0.55 (inactive) |  | 
14 | O=[N+]([O-])c1ccccc1S(=O)(=O)NCC1CCC(CNCC2CCc3ccccc3C2)CC1 (stereo unspecified) | 97.1% (inactive) | 0.747 (inactive) | 1.77 | 2050 | 2740 | -0.675 (inactive) |  | 
15 | c1ccc(C(O[C@@H]2CCCN(CCc3ccc4c(c3)OCO4)C2)c2ccccc2)cc1 | 119% (inactive) | 0.989 (inactive) | 1.1 | 8350 | 8440 | -0.585 (inactive) |  | 
16 | O=c1[nH]ccc2c(S(=O)(=O)N3CCCNCC3)cccc12 | 105% (inactive) | 0.922 (inactive) | 0.813 | 9480 | 10300 | -0.145 (inactive) |  | 
17 | COc1ccccc1N1CCN(CCn2c(=O)[nH]c3c([nH]c4ccccc43)c2=O)CC1 | 108% (inactive) | 0.88 (inactive) | 0.64 | 8910 | 10100 | 1.92 (active) |  | 
18 | O=C(c1c(O)c2ccc(Cl)cc2[nH]c1=O)C1CC1 | 118% (inactive) | 0.973 (inactive) | 1.04 | 8250 | 8480 | -0.025 (inactive) |  | 
19 | CCOC(=O)c1c(C)[nH]c2ccc3c(c12)CN1CCc2cc(OC)ccc2C1O3 (stereo unspecified) | 112% (inactive) | 0.942 (inactive) | 0.667 | 3940 | 4180 | -0.785 (inactive) |  | 
20 | c1ccc2sc(N3CCN(Cc4ccc5c(c4)OCO5)CC3)nc2c1 | 98.7% (inactive) | 0.958 (inactive) | 0.859 | 9100 | 9500 | -0.155 (inactive) |  | 
21 | N#C/C(=C\c1ccc(O)c(O)c1)C(=O)NCCCCc1ccccc1 | 95.7% (inactive) | 0.982 (inactive) | 1.09 | 7480 | 7610 | -0.725 (inactive) |  | 
22 | c1ccc(C2NNCC2c2ccnc3ccccc23)nc1 (stereo unspecified) | 101% (inactive) | 0.908 (inactive) | 1.57 | 8690 | 9570 | -0.15 (inactive) |  | 
23 | Cc1cccc(C)c1NC(=O)C[N+](C)(C)C | 109% (inactive) | 1 (inactive) | 0.946 | 9170 | 9160 | -0.035 (inactive) | 0.05 h (inactive) | 
24 | FC(F)(F)c1cc(CO[C@H]2CCCN[C@H]2c2ccccc2)cc(C(F)(F)F)c1 | 112% (inactive) | 1.01 (inactive) | 0.987 | 2150 | 2140 | -0.8 (inactive) | 0 h (inactive) | 
25 | CN1Cc2c(C(=O)OC(C)(C)C)ncn2-c2ccsc2C1=O | 105% (inactive) | 0.89 (inactive) | 1.34 | 7080 | 7950 | 0.15 (inactive) |  | 
26 | COC(=O)/C=C/c1cc(O)ccc1O | 98.4% (inactive) | 0.869 (inactive) | 0.871 | 8110 | 9340 | -1.21 (inactive) |  | 85.3 (inactive)
27 | N#C/C(=C\c1ccc(O)c(O)c1)C(N)=O | 122% (inactive) | 0.887 (inactive) | 1.74 | 9080 | 10200 | -0.47 (inactive) |  | 73 (inactive)
